Laboratory results published in publication PMC5540273 (PLoS ONE, 2017).
Where “and” joins values, the source holds several entries; their conditions need not be identical. Equal entries are not always repeated. Where two headings read alike, the source gives them in different places.

What was measured:
MYO3B = conditions: concentration: 1 μM, replicates: in singlicate, n = 1
NDR1 = tested on: T1, NDR1; conditions: concentration: 1 μM, replicates: in singlicate, n = 1
T1 construct: gene STK38

NDR2 = conditions: concentration: 1 μM, replicates: in singlicate, n = 1
NEK10 = conditions: concentration: 1 μM, replicates: in singlicate; n = 1
NEK11 = conditions: concentration: 1 μM, replicates: in singlicate; n = 1
NEK1 = conditions: concentration: 1 μM, replicates: in singlicate, n = 1
NEK2 = conditions: concentration: 1 μM, replicates: in singlicate, n = 1
NEK3 = conditions: concentration: 1 μM, replicates: in singlicate, n = 1
NEK4 = conditions: concentration: 1 μM, replicates: in singlicate; n = 1
NEK5 = conditions: concentration: 1 μM, replicates: in singlicate, n = 1
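Further: KINOMEscan kinase panel screen.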

Structure (SMILES)	%Inh (MYO3B) [%]	%Inh (NDR1) [%]	%Inh (NDR2) [%]	%Inh (NEK10) [%]	%Inh (NEK11) [%]	%Inh (NEK1) [%]	%Inh (NEK2) [%]	%Inh (NEK3) [%]	%Inh (NEK4) [%]	%Inh (NEK5) [%]	%Inh (MYO3B; 1 µM)	%Inh (NDR1; 1 µM)	%Inh (NDR2; 1 µM)	%Inh (NEK1; 1 µM)	%Inh (NEK2; 1 µM)	%Inh (NEK3; 1 µM)	%Inh (NEK5; 1 µM)
CCn1cnc2c(N)ncnc21 [GW345098]	0	15	8	39	0	0	13	3	12	10							
O=c1cc(N2CCOCC2)nc2n(Cc3cccc(Cl)c3Cl)c(C3CC3)nn12 [GSK2358994]	0	0	0	20	0	0	7	5	11	0							
Cc1cccc(Cn2ccn3c(=O)cc(N4CCOCC4)nc23)c1 [GSK2297542]	0	33	0	14	6	12	15	15	16	19							
CCc1nc(-c2cccc(C)c2)c(-c2ccnc(NCc3ccccc3)c2)s1	0	0	0	0	0	7	0	24	0	0							
Fc1ccc(-c2ncn(CCCN3CCOCC3)c2-c2ccccn2)cc1 [SB-211742]	10	13	0	0	0	0	7	28	0	16							
COc1cc2ncn(-c3cc(OCc4sccc4Cl)c(C(N)=O)s3)c2cc1OC [GSK448459]	0	0	0	0	0	13	97.1	4	0	11							
COc1cc(Nc2nccc(N3CCC(NC(=O)c4cccc(NC(C)=O)c4)C3)n2)cc(OC)c1OC (centres unmarked) [GSK1379754]	0	19	0	20	0	48	7	54	24	100							
Cl.Oc1cccc(Nc2ccnc3cc(-c4ccncc4)ccc23)c1 [GW494601]	0	24	37	0	49	0	0	1	0	0							
COc1ccc(Nc2nccc(N3CCC(NC(=O)Nc4cccc(C(C)=O)c4)C3)n2)cc1 (centres unmarked) [GSK1379731]	0	0	0	13	15	0	0	0	13	3							
Cc1ccc(C(=O)NCC(N)=O)cc1-n1c(C)cc(OCc2ccc(F)cc2F)c(Br)c1=O	15	24	13	0	0	0	10	29	0	0							
Cl.Nc1ncnc2occ(-c3ccc(NC(=O)Nc4cc(C(F)(F)F)ccc4F)cc3)c12 [SB-707548]	57	29	40	1	0	40	37	1	5	30							
COC(=O)Nc1nc2cc(Oc3ccc(NC(=O)Nc4cc(F)ccc4F)cc3)ccc2[nH]1.Cl [GW701424]	0	26	0	8	7	0	0	0	0	3							
N#Cc1c(N2CCOCC2)sc(-c2ccn[nH]2)c1-c1ccc(Cl)cc1	32	7	0	4	0	9	0	23	0	0							
Cl.Cl.Cl.Fc1ccc(-c2ncn(C3CCNCC3)c2-c2ccnc(Nc3ccccc3)n2)cc1 [SB-238039]				0	0				0		20% and 21%	37% and 6%	8% and 0%	15% and 0%	0% and 2%	23% and 29%	0% and 15%
Nc1nccc(-c2c(-c3ccc(F)cc3)ncn2C2CCN(CC(F)(F)F)CC2)n1 [SB-236560]	0	38	0	42	0	0	0	24	0	16							
CCc1ccnc(/C=C/c2n[nH]c3cc(Sc4ccccc4C(=O)NC)ccc23)c1	0	7	0	4	0	0	0	1	0	0							
O=C1NC(=O)C(N2CCc3ccccc32)=C1c1cccc(Cl)c1 [SB-408010]	21	6	7	43	0	3	12	14	0	0							
